Sampled rows, rich in hits. Any-hit rate of the full collection: about 5.4%.
SMARCA2 act – increases SMARCA2 function in MMTV reporter cells | MG213 cells, MMTV-luciferase reporter, dexamethasone, overnight | activation, % at 9.1 µM | 370,000 compounds, 1% hits | AID 652017; in the data active = activation above about 7.8%;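 note: 0% = vehicle wells and 100% = reference activator wells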
beta cell repl – MIN6 beta-cell proliferation induction; MIN6 cells proliferation, ATPlite luminescence, 48 h; cells starved in 0.2% serum; 100% = growth in 10% serum; proliferation, % at 10 µM; 330,000 compounds, 0.29% hits; AID 2380;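 active = compounds whose signal lies at least 3.5 SD above the mean of all wells on their plate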;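 note: 0% = DMSO-treated cells in low-serum medium and 100% = 10% serum control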
ALR inh – human ALR oxidase inhibition via reduced H2O2; AID 485317; inhibition, % (no concentration beside the values); purified ALR, DTT oxidation, H2O2 HRP-luminol luminescence; 290,000 compounds, 3.8% hits; P55789;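 active = mean replicate inhibition above about 79%, with every replicate also reaching it, limit read from the data; inconclusive = only one of the two criteria met; inactive = mean below limit and not every replicate reaching it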
Target sequence (P55789 whole entry, looked up): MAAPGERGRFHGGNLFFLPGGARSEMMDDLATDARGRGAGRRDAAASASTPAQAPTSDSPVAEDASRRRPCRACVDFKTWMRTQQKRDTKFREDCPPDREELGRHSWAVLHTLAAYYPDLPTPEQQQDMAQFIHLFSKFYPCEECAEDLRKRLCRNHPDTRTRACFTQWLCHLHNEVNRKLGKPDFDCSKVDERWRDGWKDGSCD
GASC-1 inh – blocks human GASC-1 demethylase activity. Q9H3R0. GST-JMJD2C(1-420) H3K9me3 demethylation, DELFIA europium. inhibition, % at 2.35 µM. 330,000 compounds, 0.069% hits. AID 2099;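 active = more than half of a compound's replicate wells show inhibition beyond 50%, single wells judged on their own value; inconclusive = some, but no more than half, of replicates pass 50% inhibition; inactive = no replicate passes 50% inhibition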;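 note: signal counts dimethyl H3K9 product captured on neutravidin plate; 0% = median of DMSO wells and 100% = 0.3 times that DMSO median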
Target sequence (Q9H3R0 1-420 limits assumed): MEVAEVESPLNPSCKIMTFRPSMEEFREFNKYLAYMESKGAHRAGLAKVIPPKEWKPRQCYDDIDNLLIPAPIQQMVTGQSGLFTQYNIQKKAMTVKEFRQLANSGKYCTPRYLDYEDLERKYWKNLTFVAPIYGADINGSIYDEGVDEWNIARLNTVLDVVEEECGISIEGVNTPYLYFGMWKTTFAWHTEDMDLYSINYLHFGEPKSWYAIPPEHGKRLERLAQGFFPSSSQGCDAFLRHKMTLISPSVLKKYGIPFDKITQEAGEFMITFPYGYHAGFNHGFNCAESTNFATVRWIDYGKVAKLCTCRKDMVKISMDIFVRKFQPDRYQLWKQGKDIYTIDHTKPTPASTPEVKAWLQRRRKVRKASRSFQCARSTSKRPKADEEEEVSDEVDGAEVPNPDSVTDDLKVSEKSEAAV
Exocytosis inh – blocks lytic granule exocytosis. inhibition, % at 10 µM. TALL-104 LAMP-1 surface exposure, flow cytometry; cells stimulated with thapsigargin and PMA. 360,000 compounds, 0.66% hits;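 active = inhibition above about 55%, limit read from the data; inconclusive = no clear call, values can overlap the other calls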
M18AAP inhibitor – PfM18AAP enzyme inhibition. recombinant PfM18AAP, H-Glu-NHMec fluorogenic cleavage. inhibition, % at 7.35 µM. 290,000 compounds, 1.2% hits;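 active = inhibition above the campaign mean inhibition over all tested compounds plus 3 SD, cut at about 28% in these data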;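 note: 0% = plate median of test compound wells and 100% = 2 mM ZnCl2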
* marks the source's active call; other numbers are inactive results; ? = inconclusive; nt = no result given.

SMILES | SMARCA2 act | beta cell repl | ALR inh | GASC-1 inh | Exocytosis inh | M18AAP inhibitor
COc1c(Cl)cc(C(=O)NN)cc1Cl | 3 | -3 | 89* | -2 | 1 | 3
COC(=O)[C@]12C[C@H](CC(=O)NCCCCc3ccccc3)C(=O)N(CCc3ccc(OC)c(OC)c3)C1=C[C@H](C1CCCC1)O[C@@H]2C | -3 | nt | nt | nt | nt | nt
Cc1sc2nc(CSC(C)C(=O)Nc3cc(S(C)(=O)=O)ccc3Cl)[nH]c(=O)c2c1C (configuration not stated) | -1 | -1 | 98* | 0 | -4 | nt
COc1cc2c(c3c1c(=O)c1cccc(F)c1n3C)C=CC(C)(C)O2 | 3 | nt | nt | nt | nt | nt
C[C@H]1CN(c2ccc(N3CCN(C(=O)OC(C)(C)C)C[C@@H]3C)cc2C#N)CCN1Cc1ccccc1 | 6 | nt | nt | nt | nt | nt
CC(/C=C/c1ccco1)=N/NC(=O)CNc1ccccc1C | -2 | 0 | 6 | -8 | 1 | 6
CCC(=O)NNc1nc2c(C)cc(C)cc2s1 | -4 | 1 | 1 | 2 | 0 | 58*
Cc1occc1C(=O)N/N=C/C1=C(N2CCOCC2)C(=C\c2ccc(Cl)cc2)/CC1 | 0 | -1 | 40 | 2 | 26 | 5
CCCCOc1ccc(C(=O)Nc2ccc(N3CCN(C(C)=O)CC3)cc2)cc1 | 2 | -3 | -26 | 61* | -9 | -7
O=C(C(=O)N1CCC(CNS(=O)(=O)c2ccc(C(F)(F)F)cc2)CC1)c1cccs1 | 3 | nt | nt | nt | nt | nt
Cc1ccc2nc(-c3ccc(Cl)cc3)c(Cc3ccsc3)n2c1 | 7.8* | nt | nt | nt | nt | nt
CCCCNC(=O)C[C@@H]1C[C@]2(C(=O)OCC)CCC3=C2N(CCC3)C1=O | -3 | nt | nt | nt | nt | nt
CCc1noc(C)c1C(=O)Nc1ccccc1N1CCOCC1 | -1 | -3 | -8 | -16 | 2 | nt
Cc1cnc(NC(=O)CSc2nc3ccccc3s2)s1 | -1 | 1 | nt | -7 | 0 | -5
CCOC(=O)c1[nH]c2ccccc2c1N=CN(C)C | -1 | 4 | 99* | 2 | 4 | 10
CCN1CCN(c2ccc(S(=O)(=O)N3CCCCC3)cc2NC(=O)/C=C/c2cc(OC)ccc2OC)CC1 | 6 | -7 | 1 | 1 | 60* | 5
COc1ccc(NC2CCCN(C(=O)c3cc4ncccn4n3)C2)cc1 (configuration not stated) | 1 | 0 | 100* | -5 | 0 | 13
COc1ccc(OC)c(N(C(=O)c2snc(C(N)=O)c2N)C(C(=O)NCc2ccccc2)c2ccc(O)cc2)c1 (configuration not stated) | 0 | 7 | nt | -14 | -6 | -2
O=C(NCCc1c[nH]c2ccccc12)OCc1cn(Cc2cc(F)ccc2F)nn1 | 0 | nt | nt | nt | nt | nt
Cc1ccc(S(=O)(=O)Nc2ccc(N3CCOCC3)cc2)cc1 | 2 | -2 | -1 | 0 | 5 | 11
COc1ccccc1Cn1c(/C=C/c2ccccc2)nc2ccccc21 | 3 | 0 | nt | 2 | 2 | -5
c1ccc(NCC2OCc3ccccc3CO2)cc1 | 2 | 0 | 98* | -1 | 3 | -6
Cc1nc([N+](=O)[O-])cn1CC(Cl)Cn1cc([N+](=O)[O-])nc1C | 1 | nt | nt | nt | nt | nt
Cc1cc(C(=O)CCl)c(C)n1-c1cccc(S(=O)(=O)N2CCOCC2)c1 | 2 | -6 | 22 | -1 | nt | 6
Cc1cc(C(C#N)c2ccccc2F)n2ncnc2n1 (configuration not stated) | -4 | 1 | 92* | 19 | 18 | -2
SMILES | SMARCA2 act | beta cell repl | ALR inh | GASC-1 inh | Exocytosis inh | M18AAP inhibitor
O=C(OC12CCCN(C1)/C(=C/c1ccc(Cl)cc1)C2)C1CCCCC1 (configuration not stated) | -3 | nt | nt | nt | nt | nt
O=C(Nc1ccc(F)cc1)OCc1cn(Cc2ccc(C(F)(F)F)cc2)nn1 | -2 | nt | nt | nt | nt | nt
C=CCNC(=S)N/N=C(\C)c1cccnc1 | -3 | 1 | 83* | 2 | 0 | -2
CCCOc1ccc(Cl)cc1CNc1ccccc1 | 2 | 0 | 98* | 5 | -1 | -6
Cc1ccc(Cc2c(C3CCCCC3)nc3ccc(Br)cn23)cc1 | -3 | nt | nt | nt | 16 | nt
CCOc1ccc2[nH]c3c(NCCO)ncnc3c2c1 | -1 | 0 | 89* | 5 | -6 | -4
COc1cccc(C(C)(O)c2nc(-c3ccc(N(C)C)cc3)cs2)c1 (configuration not stated) | -6 | nt | nt | nt | 1 | nt
CCCN1C(=O)CC(=O)N=C1SCC(=O)Nc1ccccc1F | -3 | -3 | 99* | 4 | 5 | nt
COc1cc(CNC(C)(C)CO)cc(Br)c1OCc1ccc(Cl)cc1 | -1 | -7 | -21 | 1 | 22 | -5
COc1ccc(OC)c(/C=N/c2oc(-c3ccco3)c(-c3ccco3)c2C#N)c1 | -4 | -1 | 98* | 23 | 1 | 18
O=C(Nc1ccc(N2CCCCC2)cc1)C1CCCN1S(=O)(=O)c1ccc(F)cc1 (configuration not stated) | 0 | -1 | 80* | 7 | 0 | nt
O=Cc1cccn1-c1cccnc1 | 7.9* | 1 | -7 | 10 | 1 | 2
COc1cccc(C(=O)NNC2=CC(=O)CC(C)(C)C2)c1 | -5 | -5 | 59 | -9 | 0 | 31*
CN(CC#Cc1ccccc1)C(N)=NC(=O)/C=C/c1ccccc1 | 1 | nt | nt | nt | nt | nt
O=C1CC(N2CCc3ccccc32)C(=O)N1c1ccc(F)cc1 (configuration not stated) | -1 | -1 | 99* | 2 | 3 | 5
O=C(CSc1nc(=O)n(CCCN2CCOCC2)c2c1CCC2)Nc1cccc(F)c1 | -3 | 3 | 97* | -12 | -14 | nt
O=C(NCc1ccco1)C1CCCN(c2ncccn2)C1 (configuration not stated) | 0 | nt | nt | nt | nt | nt
COc1ccc(OC)c(NC(=O)c2c(NC(=O)CCC(=O)O)sc3c2CCCCC3)c1 | -1 | -6 | 59 | 24 | 4 | 37*
CCC(C)c1c(O)nc(SCC(=O)N2CCCCCC2)[nH]c1=O (configuration not stated) | -1 | 1 | 97* | -8 | -10 | 2
c1ccc2c(C3=NNC(=NC4CCCCC4)SC3)c[nH]c2c1 | 5 | -3 | 15 | -13 | 4 | -7
Cc1csc(SCC(=O)Nc2nc(-c3ccccc3)cs2)n1 | 0 | 0 | 52 | 2 | 2 | -7
N#C/C=C1/NC(=O)c2ccccc2S1 | 0 | -6 | 56 | -8 | 6 | 29*
Cc1cccc(NC(=O)N2CCC(N(C)CCC(C)C)CC2)c1 | -5 | nt | nt | nt | nt | nt
CC(C)C[C@H](NC(=O)C1CCCC1)C(=O)N1CCC[C@H]1C(=O)NCc1ccccc1 | 1 | nt | nt | nt | nt | nt
